Experimental data reported in PubChem BioAssay (NCI).
Compounds without any hit were thinned out: in the full panel of roughly 79,000, 15% have a hit. Activity calls are given as the source filed them. Rule as the data show it: active = growth inhibition above about 70%; inactive = the rest.

Experiments:
[1] = NCI Yeast Anticancer Drug Screen. Data for the rad50 strain (AID 155);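 also: 0% = growth of vehicle-only cultures of the same strain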; conditions: S. cerevisiae rad50 strain growth inhibition; at 50.0 µM; active compounds read high
In short: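 Compounds were tested on a yeast strain with an engineered DNA damage repair alteration; the reported value is growth inhibition normalised to vehicle treatment.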

[2] = NCI Yeast Anticancer Drug Screen. Data for the mec2-1 strain (AID 157); conditions: S. cerevisiae mec2-1 strain, at 50.0 µM, active compounds read high
In short: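 Each compound was tested on mec2-1 yeast, a strain altered in DNA damage repair or cell cycle control. Growth inhibition is reported relative to vehicle.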

[3] = NCI Yeast Anticancer Drug Screen. Data for the sgs1 mgt1 strain (AID 161);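 also: 0% = growth of cultures given vehicle only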; conditions: S. cerevisiae sgs1 mgt1 strain, at 50.0 µM, active compounds read high
In short: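 Genetically altered yeast, compound exposure, growth inhibition relative to vehicle.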

[4] = NCI Yeast Anticancer Drug Screen. Data for the cln2 rad14 strain (AID 165);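 also: 0% = growth equal to vehicle treated cultures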; conditions: S. cerevisiae cln2 rad14 strain, at 50.0 µM, active compounds read high
In short: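 Test compounds were added to cln2 rad14 yeast cultures; inhibition of growth was then determined by comparison with vehicle treatment.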

[5] = NCI Yeast Anticancer Drug Screen. Data for the bub3 strain (AID 167); conditions: S. cerevisiae bub3 mutant strain, at 50.0 µM, active compounds read high
In short: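 Growth of a checkpoint-deficient yeast mutant is measured after compound exposure. Values represent inhibition relative to vehicle.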

[6] = NCI Yeast Anticancer Drug Screen. Data for the mlh1 rad18 strain (AID 175); conditions: S. cerevisiae mlh1 rad18 strain growth inhibition; at 50.0 µM; active compounds read high
In short: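 Inhibition values reflect reduced growth of mutant yeast versus vehicle-treated controls following compound exposure; the mutations affect DNA damage repair.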

Measured: growth inhibition

CC(C)(C)OC(=O)CNC(=O)C(CSC(c1ccccc1)(c1ccccc1)c1ccccc1)N1C(=O)c2ccccc2C1=O (centres undefined)
inactive: [1] 45.9% | [2] 32.5% | [3] 46.2% | [4] 31.9% | [6] 49.5%
active: [5] 73.6%

COc1ccccc1NC(=O)Oc1ccc(C#N)cc1
inactive: [1] 7.2% | [2] -14.5% | [3] 15% | [4] -1.8% | [5] 9.75% | [6] 0.4%

Cc1ccc(NC(=S)Nc2ccccc2C)nc1
inactive: [1] 5.95% | [2] 9.35% | [3] 27.9% | [4] 13.1% | [5] 2.6% | [6] 18.9%

CCC(=O)O[C@@H]1C2C(OC(C)=O)C34COC(C)([C@@H]3C3C(C[C@]3(C)OC(C)=O)[C@@H](OC(=O)c3ccccc3)C4=O)[C@H](OC(C)=O)[C@@]2(OC(C)=O)C[C@@H]1C (some centres undefined)
inactive: [1] 4.2% | [2] -6.65% | [3] 4.85% | [4] 0.45% | [5] 9.95% | [6] 4.35%

O=C(O)Cc1c(-c2ccccc2)nc(=S)[nH]c1-c1[nH]c(=S)nc(-c2ccccc2)c1CC(=O)O
inactive: [1] -15.6% | [2] 10.1% | [3] -17% | [4] -12.3% | [5] 2.15% | [6] 2.25%

COc1ccc2c(c1)CC1=C2CCC2(C)C(=O)CC=C12 (centres undefined)
inactive: [1] 11.7% | [2] -8.35% | [3] -7.65% | [4] 11.8% | [5] 4.5% | [6] 4.85%

Cc1nc2c(ncn2C2OC(CO)C(O)C2O)c(=O)[nH]1 (centres undefined)
inactive: [1] -2.7% | [2] 11.2% | [3] -2.7% | [4] -3.7% | [5] 0.85% | [6] -18.4%

O=[N+]([O-])c1ccccc1C1SCc2nc3ccccc3n21 (centres undefined)
inactive: [1] 25.2% | [2] 10.2% | [3] 31.8% | [4] 30.5% | [5] 44.5% | [6] 12.3%

O=C(Nc1ccc([N+](=O)[O-])cc1)OCc1ccccc1
inactive: [1] -14.1% | [2] -0.05% | [3] -9.35% | [4] 0.7% | [5] 1.7% | [6] -16%

CC(=O)c1ccc(N=Nc2ccc3nonc3c2N)cc1
inactive: [1] -22.5% | [2] -4.35% | [3] -20.6% | [4] -10.2% | [5] 5.25% | [6] -9.45%

O=C(O)c1c[nH]c(=O)[nH]c1=O
inactive: [1] 1.25% | [2] -5.4% | [3] 1.25% | [4] -5.55% | [5] 0.65% | [6] -7.5%

O=C(COc1cccc(C(=O)O)c1)Nc1ccccc1
inactive: [1] 3.5% | [2] 7.9% | [3] 12.4% | [4] -1.4% | [5] 50.8% | [6] 8%

COc1ccc(Cc2ccc(Cl)cc2)c(OC)c1
inactive: [1] 3.3% | [2] 2.25% | [3] 19.8% | [4] 15.2% | [5] -12.2% | [6] -5.15%

CNC(=O)OCc1c(COC(=O)NC)c(-c2ccc(C(C)(C)C)cc2)n(C)c1C
inactive: [1] 3.45% | [2] 12.9% | [3] 5.5% | [4] -2.75% | [5] 15.8% | [6] 22.1%

Cn1c(=O)c2[nH]c(SCC(=O)O)nc2n(C)c1=O
inactive: [1] 7.45% | [2] 0.95% | [3] 3.35% | [4] -21.4% | [5] 7.6% | [6] -3.65%

CSc1ncc(CO)c(NC(C)(C)C)n1
inactive: [1] 2.65% | [2] 5.7% | [3] 0.55% | [4] -19.8% | [5] -0.75% | [6] 10.5%

O=C(O)C=C(CBr)CBr
inactive: [1] 11.5% | [2] -3% | [3] -1.25% | [4] -24.1% | [5] 14.1% | [6] 9.05%

Nc1ccc(S(=O)(=O)N/N=C/c2ccccc2)cc1
inactive: [1] 10.2% | [2] -0.4% | [3] 12.1% | [4] 34.4% | [5] -34% | [6] 29.8%

Cc1nc[nH]c1[N+](=O)[O-]
inactive: [1] -6.6% | [2] -11% | [3] -10% | [4] 2.2% | [5] -0.85% | [6] -12.7%
